Screens as filed in PubChem BioAssay.
The list is not random: actives were taken first. Their share in the collection is about 3.5%.
BoNT F protease – BoNT F light chain protease inhibition; hit rate 0.22% among 360,000; Multiplex microsphere protease cleavage assay, flow cytometry; inhibition, % at 10 µM; AID 588497; in the data active = inhibition above about 35%, passing the limit was not always enough; inconclusive = no clear call, values can overlap the other calls; note: plate controls were buffer without enzyme for full effect and enzyme alone for no effect
Anthrax LF inh2 – blocks Bacillus anthracis lethal factor protease; multiplex microsphere protease cleavage assay, LF; inhibition, % at 10 µM; hit rate 0.12% among 360,000; P15917; note: plate controls were buffer without enzyme for full effect and enzyme alone for no effect
Target sequence (P15917 whole entry, looked up): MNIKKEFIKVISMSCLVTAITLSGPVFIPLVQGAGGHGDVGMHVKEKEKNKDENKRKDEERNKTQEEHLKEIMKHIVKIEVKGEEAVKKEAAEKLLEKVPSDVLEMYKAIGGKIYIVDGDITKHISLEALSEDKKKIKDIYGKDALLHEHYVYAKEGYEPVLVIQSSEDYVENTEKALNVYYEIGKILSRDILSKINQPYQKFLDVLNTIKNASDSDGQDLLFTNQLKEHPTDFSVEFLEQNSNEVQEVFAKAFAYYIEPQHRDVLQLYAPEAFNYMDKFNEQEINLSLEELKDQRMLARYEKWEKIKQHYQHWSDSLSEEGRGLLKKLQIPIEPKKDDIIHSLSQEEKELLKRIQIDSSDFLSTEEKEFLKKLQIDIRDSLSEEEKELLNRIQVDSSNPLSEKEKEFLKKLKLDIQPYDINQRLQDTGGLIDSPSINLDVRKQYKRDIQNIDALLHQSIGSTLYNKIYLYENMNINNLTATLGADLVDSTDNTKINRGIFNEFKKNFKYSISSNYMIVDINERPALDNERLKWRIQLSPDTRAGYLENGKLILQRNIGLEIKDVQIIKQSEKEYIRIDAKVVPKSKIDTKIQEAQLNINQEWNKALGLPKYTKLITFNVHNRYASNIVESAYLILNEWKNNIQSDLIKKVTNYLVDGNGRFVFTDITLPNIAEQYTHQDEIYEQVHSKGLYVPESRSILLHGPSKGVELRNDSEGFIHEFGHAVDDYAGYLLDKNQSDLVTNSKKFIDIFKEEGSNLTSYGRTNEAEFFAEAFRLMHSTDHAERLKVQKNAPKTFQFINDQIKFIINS
Autofluor counter – counter-screen for toxin protease inhibitors: compound fluorescence. hit rate 3.1% among 360,000. fluorescence intensity (test concentration not listed). compound autofluorescence counterscreen, microsphere flow cytometry; hits give high values. AID 624483; in the data active = fluorescence intensity above about 16000; inconclusive = no clear call, values can overlap the other calls
BoNT-A LC inh2 – BoNT A light chain protease inhibition | inhibition, % at 10 µM | hit rate 0.17% among 360,000 | multiplex microsphere protease substrate cleavage, flow cytometry | AID 588499; note: plate controls were buffer without enzyme for full effect and enzyme alone for no effect
Numbers without * were called inactive; ? = inconclusive; ! = not confirmed by another sample. Cut-off read from the data, not from the text of the source, unless noted: active = inhibition above about 30%; inconclusive = no clear call, values can overlap the other calls; inactive = below that.

SMILES | BoNT F protease | Anthrax LF inh2 | Autofluor counter | BoNT-A LC inh2
CC(NC(=O)c1ccncc1)C(C)(C)C (stereo not drawn) | 4 | -13 | 21180* | 6
Cc1ccc(C(=O)NCCN2CCCC2)cc1 | -11 | -2 | 3009 | 0
CCOC(=O)N1CCN(c2cc3[nH]c(=S)[nH]c3cc2F)CC1 | 8 | 0 | 21312* | 8
Cc1ccc2nc(NCCc3ccccc3)c3nncn3c2c1 | -4 | -2 | 2998 | -2
Cc1nn(C)c(Oc2cccc(C(F)(F)F)c2)c1C=O | 3 | -4 | 4095 | 1
CCOC(=O)C1=C(CSc2nccn2C)NC(=O)NC1c1cc(C)ccc1C (stereo not drawn) | -3 | 2 | 16485* | ?
c1ccc(-c2nc3cccnc3nc2-c2ccccc2)cc1 | -3 | -12 | 6090 | 1
CCCCSc1nnc(-c2cc(Br)ccc2N)c(=O)[nH]1 | 1 | -3 | 20791* | ?
Cc1cc(NC(=O)CSc2nnnn2-c2ccc(C)c(Cl)c2)no1 | -24 | -6 | 3145 | -1
CC(=O)NCCn1c(SCC(=O)c2ccc(Cl)cc2)nc2ccccc2c1=O | -6 | 0 | 21199* | ?
CCOC(=O)C1CCN(C(=S)Nc2cc(OC)c(OC)cc2C(=O)OC)CC1 | 1 | 1 | 20685* | 0
O=C(Nc1ccc(S(=O)(=O)N2CCCC2)cc1)C1CCCN1C(=O)c1cccs1 (stereo not drawn) | -11 | -7 | 4729 | -1
CCN(CCCNC(=O)C1CCC(=O)N1Cc1ccccc1Cl)c1cccc(C)c1 (stereo not drawn) | -25 | -4 | 30276* | -17
CCOC(=O)c1ccc(NC(=O)CC2SC3=NCCN3C2=O)cc1 (stereo not drawn) | -1 | -14 | 5738 | 0
O=C(c1ccco1)N1CCN(Cc2nc3ccccc3c(=O)n2-c2ccc(F)cc2)CC1 | -1 | -9 | 22917* | 1
Cc1ccc(S(=O)(=O)c2c(N)n(CCC(C)C)c3nc4ccccc4nc23)cc1 | 0 | 2 | 22605* | 2
O=C(c1ccccc1)N1CCN(C(=O)C2CC2)CC1 | 2 | -1 | 5927 | -1
CCc1ccccc1OCC(=O)Nc1ccc(N2CCCC2)cc1C | -4 | -1 | 23739* | -14
CCOc1ccc(N(CC(=O)Nc2ccccc2C(=O)NC(C)CC)S(C)(=O)=O)cc1 (stereo not drawn) | -3 | -1 | 1974 | 0
O/N=C(/c1ccccc1)c1cc2cc(Br)cc(Br)c2o1 | 10 | 30* | 3708 | 0
CC1CN(C2CCN(S(=O)(=O)c3ccc(F)cc3)CC2)CC(C)O1 (stereo not drawn) | -10 | 0 | 18932* | -6
CCOC(=O)c1cnc(-n2nc(C)cc2C)nc1NCc1ccccc1 | -3 | 5 | ? | 3
CCn1c(SC(=O)NC2CCCCC2)nnc1-c1cccs1 | -1 | -3 | 16821* | -1
COCCNS(=O)(=O)c1cc(C)c(C)cc1C | 4 | 0 | 2470 | 0
CCc1c(C)nc2ncnn2c1Nc1ccc(C)cc1 | -38 | -2 | 3741 | -2
SMILES | BoNT F protease | Anthrax LF inh2 | Autofluor counter | BoNT-A LC inh2
CC(=O)N1CCc2cc(S(=O)(=O)NCCN3CCC(C)CC3)ccc21 | ? | 0 | 5021 | -3
CCN(CC)S(=O)(=O)c1cccc(C(=O)Nc2cccnc2)c1 | 3 | -8 | 22467* | ?
O=C(O)CSc1nnc(C2CC2)n1-c1ccccc1 | 11 | 1 | 3816 | 1
CC1(C)CC(=O)C=C(Nc2cccc(F)c2)C1 | 15 | 1 | 3926 | 4
CCNc1nc(Oc2ccc(C(=O)OC)cc2)nc(SC)n1 | -1 | -13 | 22097* | 0
CN(c1ccccc1)S(=O)(=O)c1cccc(NC(=O)COC(=O)C2CCCCC2)c1 | -5 | 0 | 3619 | 0
O=C(Nc1ccccc1C(=O)Nc1ccccc1C(=O)NCc1ccco1)c1ccco1 | -9 | -1 | 8239 | -1
O=C(NCc1ccc2c(c1)OCO2)c1ccc(-n2cnnn2)cc1 | 0 | 1 | 16294* | ?
CCCCCn1c(CN2CCN(C(=O)OCC)CC2)nc2c1c(=O)[nH]c(=O)n2C | -4 | -3 | 11366 | 0
c1ccc(CNc2ncnc3ccccc23)cc1 | 8 | -2 | 20097*! | 6
Cn1c(=O)c2ncn(CC(=O)NCCOc3ccccc3)c2n(C)c1=O | 3 | -4 | 10311 | -1
COC(=O)c1c(NC(=O)CSc2nnnn2-c2ccccc2)sc2c1CCC(C(C)(C)C)C2 (stereo not drawn) | -1 | -2 | 23374* | -2
Cc1ccc(-c2nnn(CC(=O)N(Cc3cccs3)C(C(=O)NC(C)(C)C)c3ccco3)n2)o1 (stereo not drawn) | 1 | -3 | 11019 | -1
CCCNS(=O)(=O)c1ccc(OCC(=O)NCCC2=CCCCC2)cc1 | -6 | -1 | 25068* | -3
COc1ccc(N2CCN(C(=O)CN(C3CCCCC3)S(C)(=O)=O)CC2)cc1 | -4 | -5 | 4339 | -1
COC(=O)C1CCN(CC(=O)Nc2ccc(C(=O)Nc3ccccc3OC)cc2)CC1 | 3 | -6 | 2977 | -1
Cn1cnnc1SCC(=O)NCCc1ccc(Cl)cc1Cl | 0 | -6 | 4585 | -1
COc1cc(NC(=O)Cn2c(-c3cncs3)nc3ccccc32)cc(OC)c1OC | 2 | -2 | 21248* | ?
Cc1cccc(NC(=O)CCS(=O)(=O)c2ccc3nc(C)sc3c2)c1 | -3 | -7 | 5505 | 0
CCn1c(SCC(=O)NC2CCCCC2)nnc1-c1cccs1 | 3 | -17 | 20887* | 4
CCOC(=O)c1ccccc1NC(=O)c1cccs1 | -5 | -6 | 17478* | -2
CC(=O)NCCn1c(SCC(=O)NCc2ccco2)nc2ccccc2c1=O | -4 | -4 | 17328* | -2
O=C(O)C1(NS(=O)(=O)c2ccc(Cl)cc2)CCCCC1 | 2 | -4 | 19428* | ?
COCCN(Cc1cn(C)nc1-c1ccc(Oc2ccccc2)cc1)C(C)C | ? | -19 | 4079 | -7
O=C1CNC(c2ccccc2)C(c2ccccc2)N1 (stereo not drawn) | -8 | 2 | 3630 | 0
SMILES | BoNT F protease | Anthrax LF inh2 | Autofluor counter | BoNT-A LC inh2
Cc1sc2ncn(CC(=O)NCc3ccccc3)c(=O)c2c1C | -8 | -5 | 4005 | 0
CCn1c(SCC(=O)Nc2nc(C)cs2)nnc1C(NC(=O)c1ccccc1Cl)C(C)C (stereo not drawn) | -6 | -2 | 2432 | -1
COC(=O)CN(n1cnnc1)S(=O)(=O)c1ccccc1 | 4 | -6 | 22038* | 2
CC1(C)OCC(CNC(=O)c2[nH]c(C(F)(F)F)nc2-c2ccccc2)O1 (stereo not drawn) | 8 | 2 | 4346 | 0
COc1cc(NC(=O)c2cnc(NCc3ccccc3)nc2C)cc(OC)c1OC | 12 | 0 | 3393 | 0
O=C(Cn1c(=O)n(-c2ccccc2)c(=O)c2sccc21)NCc1ccccc1 | 0 | -4 | 4078 | 0
CN(C)C(=O)c1cn(-c2ccccc2)nc1-c1cccs1 | 0 | -3 | 23620* | ?
CCOc1ccc(NC(=O)c2cccc(-n3cnnn3)c2)cc1 | -4 | -2 | 23535* | ?
Cc1c(C(=O)N2CCc3ccccc32)oc2c1C(=O)CC(C)(C)C2 | 1 | 0 | 23325* | 2
O=C(c1ccc(Cl)cc1)c1cnc(Nc2ccccc2Cl)s1 | -7 | -1 | 20938* | ?
